The list is not random: actives were taken first. Their share in the collection is about 2.9%.
PAFAH1B2 FP inh = inhibitors of human PAFAH1B2; recombinant PAFAH1B2, FP-rhodamine activity probe, fluorescence polarization; inhibition, % at 3.39 µM; actives 1.2% (n = 340,000); AID 492953;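 active means inhibition above the mean of all tested compounds plus 3 SD, cut at about 24% in these data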;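 further: 0% = enzyme with DMSO and 100% = wells lacking PAFAH1B2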
Target sequence (P68402 whole entry, looked up): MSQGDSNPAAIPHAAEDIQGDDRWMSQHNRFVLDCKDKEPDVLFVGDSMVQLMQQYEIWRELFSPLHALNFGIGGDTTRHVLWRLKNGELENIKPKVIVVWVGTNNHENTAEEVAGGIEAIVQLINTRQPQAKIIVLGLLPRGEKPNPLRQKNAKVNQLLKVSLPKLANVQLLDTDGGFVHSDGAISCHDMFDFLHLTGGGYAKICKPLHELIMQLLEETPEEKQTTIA
PAFAH1B3 inh = PAFAH1B3 (human) inhibition; AID 492972; Q15102; actives 0.28% (n = 340,000); recombinant PAFAH1B3, FP-rhodamine probe, fluorescence polarization; inhibition, % at 3.39 µM;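 active means inhibition above the screen-wide average of all tested compounds plus 3 SD, cut at about 25% in these data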;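 further: 0% = enzyme with DMSO only and 100% = wells lacking PAFAH1B3 protein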
Target sequence (Q15102 whole entry, looked up): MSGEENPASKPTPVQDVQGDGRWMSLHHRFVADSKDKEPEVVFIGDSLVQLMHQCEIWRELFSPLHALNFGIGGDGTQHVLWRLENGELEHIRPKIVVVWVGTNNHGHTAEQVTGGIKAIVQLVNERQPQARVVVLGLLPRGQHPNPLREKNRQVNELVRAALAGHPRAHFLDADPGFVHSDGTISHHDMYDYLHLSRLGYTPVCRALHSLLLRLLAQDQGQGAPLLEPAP
pPAFAH FP inh = pPAFAH (human) enzyme inhibition; inhibition, % at 3.39 µM; recombinant pPAFAH, FP-rhodamine probe fluorescence polarization; AID 463082; Q13093; actives 1.5% (n = 330,000);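 active means inhibition above the mean inhibition across the screen plus 3 SD, cut at about 25% in these data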;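 further: inhibitors block binding of the rhodamine activity-based probe so polarization drops; 0% = enzyme with DMSO and 100% = wells lacking pPAFAH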
ZTA counter = counter-screen for EBNA-1 inhibitors: inhibitors of Epstein-Barr virus ZTA; inhibition, % at 11 µM; ZTA-DNA binding, fluorescence polarization; AID 2234; P03206; actives 0.15% (n = 320,000); in the data active means inhibition above about 33%
Target sequence (P03206 whole entry, looked up): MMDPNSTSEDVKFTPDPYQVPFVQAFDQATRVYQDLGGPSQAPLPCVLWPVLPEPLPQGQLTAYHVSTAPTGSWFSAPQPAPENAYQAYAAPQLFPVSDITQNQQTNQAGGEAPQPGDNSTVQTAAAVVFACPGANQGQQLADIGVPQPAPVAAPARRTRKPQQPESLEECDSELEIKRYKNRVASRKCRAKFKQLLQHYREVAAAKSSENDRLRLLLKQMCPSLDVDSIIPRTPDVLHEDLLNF
PAFAH2 FP inh = PAFAH2 (human) inhibition. recombinant PAFAH2, FP-rhodamine activity probe, fluorescence polarization. inhibition, % at 3.39 µM. actives 0.99% (n = 340,000). AID 492956;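 active means inhibition above the mean over all tested compounds plus 3 SD, cut at about 30% in these data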;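 further: inhibitors block probe labeling of enzyme so polarization drops; 0% = enzyme with DMSO and 100% = wells lacking PAFAH2 protein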
EBNA-1 inh = blocks EBNA-1 binding to DNA; EBNA-1 DNA binding, fluorescence polarization; inhibition, % at 14.8 µM; actives 0.34% (n = 300,000); AID 1950; in the data active means inhibition above about 28%
EBNA-1 confirm = EBNA-1 (EBV) inhibition, confirmation; Recombinant EBNA-1 DBD, Cy5-DNA fluorescence polarization; inhibition, % at 14.8 µM; actives 35% (n = 830); shares compounds with EBNA-1 inh; AID 2292;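 active means mean inhibition across replicates above a set limit taken from the earlier primary screen, cut at about 28% in these data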;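 further: plate controls were EBNA-1 protein with DMSO for no effect and wells lacking EBNA-1 for full effect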
ZTA counter trip = ZTA (EBV) inhibition, triplicate counter-screen | shares compounds with EBNA-1 inh | Zta-ZRE DNA binding, Cy5 fluorescence polarization | inhibition, % at 11.1 µM | 830 tested, under 10 active | AID 2328;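 active means mean inhibition over triplicates above a set limit taken from the primary EBNA-1 screen, cut at about 37% in these data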;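 further: purified full length Zta protein with Cy5 labeled ZRE DNA probe; 0% = Zta with DMSO and 100% = wells lacking Zta protein; inhibitors lower polarization by freeing the labeled DNA probe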
The depositor's hits bear a star; . = not tested or not shown.

SMILES | PAFAH1B2 FP inh | PAFAH1B3 inh | pPAFAH FP inh | ZTA counter | PAFAH2 FP inh | EBNA-1 inh | EBNA-1 confirm | ZTA counter trip
Cc1cc(Br)c(OCc2ccc(C(=O)N/N=C3\CC4CC=CC34)cc2)c(Br)c1 (centres undefined) | -1.0 | -2.4 | 5.9 | 0.8 | -3.9 | 1.0 | . | .
Cc1cccc(NNC(=O)c2c(F)cccc2Cl)c1 | 5.9 | 5.8 | 2.7 | -4.4 | 2.2 | -4.0 | . | .
O=C(Nc1ccccc1C(=O)NCCCN1CCOCC1)c1cccc([N+](=O)[O-])c1 | 3.0 | 10.0 | -4.0 | -8.2 | -3.4 | 3.8 | . | .
COc1ccc(/C=N/n2cnc3c([nH]c4ccccc43)c2=O)cc1CO | -5.3 | 2.4 | 1.2 | 18.1 | -6.8 | 28.9* | 24.3 | 5.4
O=S1(=O)N[C@@H](Cc2ccccc2)COc2cc(Br)ccc21 | 2.4 | 7.9 | 10.6 | . | 2.0 | . | . | .
CCN(C(=O)COC(=O)c1cccc(S(=O)(=O)NCc2ccccc2)c1)c1ccccc1 | 6.8 | 12.2 | . | . | 12.7 | . | . | .
C=CCOC(=O)C1=C(C)NC(C)=C(C(=O)OCC=C)C1c1cn(-c2ccccc2)nc1-c1ccco1 | -0.8 | -0.1 | 7.3 | 5.0 | 8.5 | 53.3* | 21.9 | 8.7
CS(=O)(=O)NNC(=O)c1csc(Cc2c(Cl)sc3ccc(Cl)cc23)n1 | 3.3 | -7.5 | 5.6 | 11.3 | -5.7 | 39.9* | 41.5* | 6.5
COc1cc2[nH]c3c(Cl)ncnc3c2cc1OC | -1.2 | 5.6 | 1.5 | -4.0 | 5.0 | 3.5 | . | .
C[C@@H]1CN([C@H](C)CO)C(=O)c2cc(NC(=O)Nc3ccc(C(F)(F)F)cc3)ccc2O[C@H]1CN(C)S(=O)(=O)c1cccs1 | -44.0 | -91.0 | -25.0 | . | -74.6 | . | . | .
Cc1c(C#N)c(N)nc2c3c(sc12)NC(=O)CC3c1ccccc1 (centres undefined) | -0.3 | 4.9 | 4.7 | -22.9 | -8.3 | 62.7* | 24.6 | -1.8
COC1=C/C(=C/c2c(N)n3cc(C)sc3nc2=O)C=CC1=O | -0.6 | 9.1 | -2.0 | 13.8 | -2.7 | -4.7 | . | .
COc1ccc(O)c(-c2cc(C(F)(F)C(F)F)nc(-c3ccccc3)n2)c1 | 5.6 | 8.3 | 0.2 | -3.8 | -1.1 | 30.7* | 7.8 | 4.4
CCN(CC)C(=S)SCC(=O)Nc1ncc2c(n1)CC(C)(C)CC2=O | . | . | 5.6 | -9.3 | . | -12.4 | . | .
Cc1cc(C)nc(NN=CC2=C(N3CCOCC3)/C(=C/c3ccc(Cl)cc3)CC2)n1 | 6.2 | 7.9 | . | . | 17.5 | . | . | .
O=c1c2c([nH]c3ccccc13)CCCC2 | 4.5 | 6.4 | -2.1 | 2.7 | 2.4 | -3.4 | . | .
COc1ccc(N2CC(O)=C(c3nc4ccccc4s3)C2=N)cc1 | -1.2 | 1.8 | 16.4 | -9.1 | 18.1 | 52.8* | 76.6* | 6.7
O=C(Nc1nc2cc3c(cc2s1)OCCO3)c1ccc(N2C(=O)CCC2=O)cc1 | -17.6 | -30.5 | 0.1 | -1.6 | -31.2 | 62.1* | 57.4* | 22.9
Cc1ccc(S(=O)(=O)N2CCOCC2)cc1C(=O)NNC(=O)c1ccoc1C | 3.5 | 4.6 | -1.3 | 6.4 | 1.6 | 6.5 | . | .
CS(=O)(=O)c1ccc(-c2cccc(NC(=O)c3ccc(Br)o3)c2)nn1 | 4.7 | -3.5 | -1.8 | -1.3 | 2.3 | 37.5* | 28.1* | -6.6
C/C(CCC(C)C)=N\NC(=S)Nc1cc(S(=O)(=O)N2CCOCC2)ccc1N1CCOCC1 | 2.3 | 3.8 | 0.9 | 0.7 | -1.2 | -2.1 | . | .
COc1ccc(-n2ncc3c(=O)n(CC(=O)N4c5ccccc5CC4C)cnc32)cc1 (centres undefined) | -0.3 | 3.6 | 3.2 | 1.5 | -8.2 | 31.1* | 0.8 | 3.7
COC(=O)c1sc(NC(=O)COc2ccc(OC)cc2)nc1C | 1.3 | 7.2 | 3.0 | 12.8 | -7.1 | 30.1* | 10.1 | 9.5
CS(=O)(=O)Nc1ccc(C(=O)NCc2ccccn2)cc1 | 2.5 | -1.1 | 2.7 | -8.0 | -0.3 | -2.0 | . | .
COc1ccc(C(=O)NC(=S)N(C)Cc2ccccc2)cc1Br | -2.0 | 8.2 | -1.5 | 3.7 | -6.3 | 45.5* | 23.0 | 1.9
SMILES | PAFAH1B2 FP inh | PAFAH1B3 inh | pPAFAH FP inh | ZTA counter | PAFAH2 FP inh | EBNA-1 inh | EBNA-1 confirm | ZTA counter trip
CCOC(=O)c1sc(N2C(=O)C(O)=C(C(=O)c3ccco3)C2c2ccc([N+](=O)[O-])cc2)nc1C (centres undefined) | 0.8 | 2.7 | 8.6 | -16.8 | 7.5 | 0.8 | . | .
CCc1ccc(N2CC(C(=O)Nc3ccc(S(=O)(=O)NCC4CCCO4)cc3)CC2=O)cc1 (centres undefined) | 8.1 | -2.6 | 1.1 | 9.0 | -5.0 | 94.0* | 28.9* | -17.6
O=C(COC(=O)c1c(Cl)cccc1Cl)NCc1cccs1 | 6.3 | 1.8 | 4.0 | . | -1.3 | . | . | .
Cc1cc(O)c(CN(C)C)c2c1C(=O)/C(=C/c1ccco1)O2 | 2.0 | 18.1 | 13.8 | 6.2 | 3.1 | 6.4 | . | .
c1coc(CNc2nc3ccccc3s2)c1 | 8.4 | 13.0 | 2.7 | -8.2 | -2.0 | -14.0 | . | .
COc1ccc(Cn2cccc(NC(=O)Nc3cccc(C#N)c3)c2=O)cc1 | 2.8 | -4.5 | 6.5 | 24.4 | 4.4 | 105.7* | 117.3* | 1.2
O=C(CCC(=O)Nc1ccc(Br)cc1)N/N=C/c1ccc(F)cc1 | 5.0 | -1.2 | 0.6 | 13.4 | 3.3 | 33.6* | 19.3 | 12.5
CC1=CC2=NC(=O)/C(=C\c3ccc(-c4cccc(Cl)c4)o3)C(=N)N2O1 | -10.0 | -6.1 | -0.7 | 10.5 | -18.9 | 29.4* | 2.0 | 6.8
Cc1sc2ncnc(SCC(=O)NNC(=O)COc3cccc4ccccc34)c2c1C | -5.2 | -5.7 | -3.5 | 16.7 | -3.6 | 119.0* | 97.9* | -11.5
CC(=O)C1=C(O)C(=O)N(CCCn2ccnc2)C1c1ccc(Br)cc1 (centres undefined) | 0.1 | 4.5 | 5.4 | 11.0 | -7.3 | 39.7* | 9.2 | 6.1
O=C1S/C(=C\c2ccccc2)C(=O)N1CC(O)Cn1c2ccccc2c2ccccc21 (centres undefined) | -4.4 | -6.7 | -18.8 | 1.4 | -16.1 | 30.0* | 8.8 | 11.0
Cc1cccc(NC(=O)c2ccc(C(=O)c3ccccc3)o2)c1 | -0.5 | -1.5 | -3.0 | 9.1 | -4.1 | 3.3 | . | .
Cc1nn(C)c(C(=O)N/N=C/c2ccc(-c3ccccc3)cc2)c1Cl | 1.1 | 6.4 | 0.0 | 6.5 | 1.9 | 37.5* | 27.7* | 24.6
CC1CCC2(CC1)NC(=O)N(CC(=O)N1CCN(C(=O)c3ccco3)CC1)C2=O (centres undefined) | -3.2 | 7.9 | -1.3 | -10.9 | 0.5 | . | . | .
COc1ccc(C2=Nn3c(nnc3-c3ccco3)SC2)cc1 | 7.2 | 10.7 | 7.5 | 10.9 | 7.3 | 4.4 | . | .
C=CCn1c(SCC(=O)NC(=O)NCc2ccco2)nc2sc(CC)cc2c1=O | 0.7 | -2.6 | 9.0 | 9.7 | 8.4 | 27.8* | -5.7 | 4.3
